According to PubChem BioAssay AID1224921 (Broad Institute, 2016):
Screen size: about 1,400 compounds; about 350 (25%) were called active. Not shown: some 2% with an inconclusive outcome. The rule behind the calls is not given here. A selection follows. Measured potencies and affinities stand elsewhere.

test: inhibitors of Clostridioides difficile proliferation – 4-point retest, confirmation (AID 1224921); conditions: Clostridioides difficile clinical isolate growth, OD600, 24 h, active compounds read low; at 30 µM unless noted;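 note: plate controls were DMSO wells for no effect and levofloxacin 16 µg/mL wells for full effect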

Max activity, inactive:
C[C@H]1CN([C@@H](C)CO)C(=O)c2ccccc2-c2ccccc2CO[C@H]1CN(C)C(=O)CCN(C)C -12.8% [at 35 µM], C/C=C/c1ccc2c(c1)O[C@H](CN(C)C(=O)Nc1ccc(C(F)(F)F)cc1)[C@@H](C)CN([C@@H](C)CO)S2(=O)=O 32.5% [at 8 µM], C[C@H]1CN([C@@H](C)CO)C(=O)c2cc(Br)cnc2O[C@@H]1CN(C)C(=O)c1ccccc1 -20% [at 8 µM], COc1ccc(NC(=O)Nc2cccc3c2O[C@@H](CN(C)C(=O)NC2CCCCC2)[C@H](C)CN([C@@H](C)CO)C3=O)cc1 10.1%, C[C@@H]1CN([C@@H](C)CO)S(=O)(=O)c2ccc(C#Cc3ccccc3F)cc2O[C@H]1CN(C)CC1CCOCC1 35.2%, COc1ccccc1C#Cc1ccc2c(c1)O[C@@H](CN(C)Cc1cccnc1)[C@@H](C)CN([C@@H](C)CO)S2(=O)=O 24.6%, CC(C)NC(=O)N(C)C[C@H]1OCc2ccccc2-c2ccccc2C(=O)N([C@@H](C)CO)C[C@H]1C -14.3%, COc1cccc(C(=O)Nc2ccc3c(c2)OC[C@@H](C)N(C(=O)C2CCCC2)C[C@H](C)[C@@H](OC)CN(C)C3=O)c1 -18.8% [at 8 µM], CC(C)CC#Cc1ccc2c(c1)O[C@H](CN(C)Cc1ccncc1)[C@@H](C)CN([C@@H](C)CO)S2(=O)=O 23.1%, C[C@H](CO)N1C[C@H](C)[C@H](CN(C)Cc2ccc3c(c2)OCO3)Oc2ncc(-c3cccc(F)c3)cc2C1=O -9.89% [at 8 µM], N#C[C@H]1[C@H](c2ccc(-c3cccc(F)c3)cc2)[C@@H](CO)N1C(=O)NC1CCCC1 28.5%, CCCC(=O)Nc1ccc2c(c1)C(=O)N(C)C[C@@H](OC)[C@@H](C)CN(Cc1ccccc1)[C@H](C)CO2 9.23%, C[C@H]1CN([C@@H](C)CO)S(=O)(=O)c2ccc(C3=CCCCC3)cc2O[C@H]1CN(C)C(=O)c1ccncc1 14.4%, N#C[C@H]1[C@@H](c2ccc(C#Cc3ccccc3F)cc2)[C@@H](CO)N1C(=O)C1CCCCC1 -9.56%, C[C@@H]1CN([C@@H](C)CO)C(=O)Cc2cc(NC(=O)C3CC3)ccc2O[C@@H]1CN(C)Cc1ccc(-c2ccccc2)cc1 49.5%, O=C(C[C@H]1CC[C@@H]2[C@H](COC[C@H](O)CN2Cc2ccc(Cl)cc2)O1)NCc1ccccc1Cl 32% [at 8 µM], COc1cccc(NC(=O)N[C@H]2CC[C@H](CC(=O)N3CCCCC3)O[C@@H]2CO)c1 17.5%, O=C(C[C@@H]1CC[C@H]2[C@@H](COC[C@@H](O)CN2Cc2ccc(Cl)cc2)O1)NCc1ccccc1Cl -28.7% [at 1.95 µM], C[C@@H]1CN([C@@H](C)CO)S(=O)(=O)c2ccc(C3=CCCCC3)cc2O[C@H]1CN(C)Cc1cccnc1 15.4%, CNC[C@H]1Oc2cc(C#CCC3CCCC3)ccc2S(=O)(=O)N([C@@H](C)CO)C[C@@H]1C 29.2% [at 8 µM], CO[C@@H]1CN(C)C(=O)c2cc(NC(=O)Nc3cccc(F)c3)ccc2OC[C@@H](C)N(C)C[C@H]1C -12.5%, O=C(Nc1ccc(F)cc1)Nc1ccc2c(c1)[C@@H]1C[C@H](CC(=O)N3CCCCC3)O[C@@H](CO)[C@@H]1O2 -6.91%, CC(C)C#Cc1ccc2c(c1)O[C@@H](CN(C)Cc1ccncc1)[C@H](C)CN([C@H](C)CO)S2(=O)=O 6.91% [at 1.95 µM], COc1cccc(NC(=O)N[C@H]2C=C[C@@H](CC(=O)NCc3ccncn3)O[C@H]2CO)c1 -10.2% [at 1.95 µM], C[C@H]1CN([C@@H](C)CO)S(=O)(=O)c2ccc(C3=CCCC3)cc2O[C@@H]1CN(C)Cc1ccncc1 -16.8% [at 1.95 µM], CCCN1C[C@H](C)[C@H](OC)CN(C)C(=O)c2ccc(NC(=O)c3ccc(F)cc3)cc2OC[C@@H]1C -9.18%, COc1cccc(-c2ccc3c(c2)O[C@@H](CN(C)Cc2ccncc2)[C@H](C)CN([C@H](C)CO)S3(=O)=O)c1 19.2%, CO[C@H]1CN(C)C(=O)c2cc(NC(=O)c3ccc(-c4ccccc4)cc3)ccc2OC[C@H](C)NC[C@H]1C 27.6% [at 8 µM], O=C(Cc1ccccc1)N[C@H]1CC[C@@H](CC(=O)N2CCOCC2)O[C@@H]1CO -8.53% [at 8 µM], O=C(Cc1ccccc1)N[C@@H]1CC[C@@H](CC(=O)N2CCOCC2)O[C@H]1CO -16.6% [at 8 µM], CO[C@@H]1CN(C)C(=O)c2cc(NC(=O)Nc3ccccc3F)ccc2OC[C@@H](C)N(CCC(F)(F)F)C[C@H]1C 10.2%, CC(C)C(=O)Nc1ccc2c(c1)C(=O)N(C)[C@H]1CC[C@@H](CC(=O)NCc3ccccc3F)O[C@@H]1CO2 -12.2% [at 8 µM], CNC[C@@H]1Oc2ncc(-c3ccc(OC)cc3)cc2C(=O)N([C@H](C)CO)C[C@H]1C 28.1%, CO[C@@H]1CN(C)C(=O)c2ccc(NC(=O)c3ccccc3F)cc2OC[C@@H](C)N(CC2CC2)C[C@H]1C -10.7% [at 1.95 µM], CCCC(=O)Nc1ccc2c(c1)C(=O)N(C)C[C@H](OC)[C@@H](C)CN(Cc1ccccc1)[C@@H](C)CO2 22.4%, C[C@H]1CN([C@@H](C)CO)C(=O)c2cc(C3=CCCCC3)cnc2O[C@@H]1CN(C)C(=O)c1cccc(F)c1 21.2%, CC(=O)N(C)C[C@H]1Oc2ncc(-c3ccc(C(=O)N(C)C)cc3)cc2C(=O)N([C@@H](C)CO)C[C@H]1C -3.53% [at 1.95 µM], O=C(Cc1ccccc1)N[C@H]1CC[C@H](CC(=O)N2CCOCC2)O[C@@H]1CO -10.8%, O=C(Cc1ccccc1)N[C@@H]1CC[C@H](CC(=O)N2CCOCC2)O[C@H]1CO -12.9%, CCC(=O)N(C)C[C@H]1Oc2ncc(-c3ccc(C(=O)N(C)C)cc3)cc2C(=O)N([C@H](C)CO)C[C@@H]1C 21.8% [at 8 µM], COCC(=O)Nc1ccc2c(c1)OC[C@@H](C)N(C(=O)c1ccccc1F)C[C@H](C)[C@@H](OC)CN(C)C2=O -10.4% [at 35 µM], Cc1ccccc1-c1ccc2c(c1)O[C@H](CN(C)Cc1ccncc1)[C@@H](C)CN([C@@H](C)CO)S2(=O)=O 7.76%, C[C@H]1CN([C@@H](C)CO)S(=O)(=O)c2ccc(C#CC3CCCCC3)cc2O[C@@H]1CN(C)Cc1cccnc1 26.3% [at 1.95 µM], C/C=C/c1cnc2c(c1)C(=O)N([C@@H](C)CO)C[C@H](C)[C@@H](CN(C)Cc1ccc(F)cc1)O2 -8.42% [at 8 µM], CC(C)CC#Cc1ccc2c(c1)O[C@@H](CN(C)C(=O)C1CCCCC1)[C@@H](C)CN([C@@H](C)CO)S2(=O)=O 27.1%, O=C(Nc1ccc2c(c1)[C@H]1C[C@@H](CC(=O)N3CCc4ccccc4C3)O[C@@H](CO)[C@H]1O2)c1ccc2c(c1)OCO2 -27.9% [at 8 µM], CCCC#Cc1ccc2c(c1)O[C@@H](CN(C)Cc1cccnc1)[C@@H](C)CN([C@H](C)CO)S2(=O)=O 35.5%, CCCC(=O)Nc1ccc2c(c1)C(=O)N(C)C[C@H](OC)[C@H](C)CN(Cc1ccc(F)cc1)[C@H](C)CO2 22.5%, CC(C)CC#Cc1ccc2c(c1)O[C@H](CN(C)Cc1ccc3c(c1)OCO3)[C@H](C)CN([C@H](C)CO)S2(=O)=O 43.6%, COc1ccccc1CNC(=O)C[C@@H]1C[C@@H]2c3cc(NC(=O)NC4CCCC4)ccc3O[C@@H]2[C@@H](CO)O1 -8.98% [at 1.8 µM], C[C@H](CO)N1C[C@H](C)[C@H](CN(C)C(=O)NC2CCCCC2)Oc2cc(C#Cc3ccc(F)cc3)ccc2S1(=O)=O 14.3%, COc1cccc(-c2ccc3c(c2)O[C@H](CN(C)Cc2cccnc2)[C@@H](C)CN([C@@H](C)CO)S3(=O)=O)c1 21.5%, CO[C@@H]1CN(C)C(=O)c2ccc(NC(=O)NC(C)C)cc2OC[C@@H](C)N(C(=O)NC(C)C)C[C@@H]1C 16.7%, C[C@H]1CN([C@@H](C)CO)S(=O)(=O)c2ccc(C#CC3CCCC3)cc2O[C@H]1CN(C)C(=O)Cc1ccccc1 16.1%, CCCNC(=O)C[C@@H]1CC[C@H]2[C@H](COc3ccc(NC(=O)c4cccc(Cl)c4)cc3C(=O)N2C)O1 -10.6% [at 8 µM], C=CCOC(=O)[C@H]1[C@@H]2C(=O)O[C@@H](c3ccccc3)[C@@H](c3ccccc3)N2[C@@H](c2ccc(OCCOC(=O)[C@H]3C[C@H]4C(=O)N5CCC[C@H]5C(=O)N4[C@H]3c3cccc(OCCO)c3)cc2)[C@]12C(=O)Nc1ccccc12 -23.8% [at 8 µM], C[C@@H]1CN([C@@H](C)CO)S(=O)(=O)c2ccc(-c3cncnc3)cc2O[C@H]1CN(C)C(=O)CC1CC1 -11% [at 8 µM], CN(C)CC(=O)N1[C@H](C#N)[C@@H](c2ccc(/C=C/c3ccccc3)cc2)[C@H]1CO 19.5%
